For 20 molecules, Potency results are on record in PubChem BioAssay (NCATS).

Results filed as inconclusive are left out. A call without a number means that no potency is given here. Calls of active or inactive are those of the source. Calls come from the whole dose curve; as a rule, active = well fitted inhibition curve with a large enough effect; inconclusive = small, poorly fitted or top-dose-only effect; inactive = flat fitted curve, though single readings scatter.
Potency is the fitted concentration of half-maximal effect.

The test concerns CP211. As to the kind of experiment: qHTS profiling for inhibitors of Plasmodium falciparum proliferation (AID 504749). Note: nearly all actives have a fitted effect of over 60% in size. The following applies: P. falciparum in erythrocytes, SYBR Green DNA, 72 h; series mostly up to 28.7 µM. A digest of the protocol: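 Fluorescence of SYBR Green-bound parasite DNA, read at 485/535 nm, served as the growth measure. Infected erythrocytes were cultured with compound 72 h; artemisinin (0.29 uM) and DMSO wells defined the normalization range.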
Background: In qHTS, concentration-response curves come from the screen itself.
For `CCCCCCCCCCCCCCCC[N+](C)(C)C`, the Potency was 13.5 µM (active).
Next, `C[C@]12CCC(=O)C(O)=C1CC[C@@H]1[C@H]3CCC(=O)[C@@]3(C)CC[C@@H]12`: “inactive”.
With `CC(C)NC(C)Cc1ccc(I)cc1` (stereo not given), the Potency result was “inactive”.
As to `CCCCc1ccc(C(=O)O)nc1`, the Potency entry was “inactive”.
Next, `CC(=O)OCC1=C(C(=O)O)N2C(=O)[C@@H](N)[C@@H]2SC1`: “inactive”; `NC(=O)CN1CC(O)CC1=O` (stereo not given): “inactive”.
In the case of `CCCN1CCC[C@H](c2cccc(O)c2)C1`, the Potency entry is “inactive”.
In the case of `COC(=O)c1cncn1C(C)c1ccccc1` (stereo not given) it was “inactive”.
In the case of `O=C(O)C(Cl)Cl` it was “inactive”; in that of `CC(=O)[O][Hg][c]1ccccc1`, 15.1 µM (active).
For `C=CCN1CC[C@]23CCCCC2[C@H]1Cc1ccc(O)cc13` (stereo not given in full), the Potency entry was “inactive”.
In the case of `c1ccc(C2(c3ccccc3)CC2C2=NCCN2)cc1` (stereo not given), the Potency result was “inactive”.
In the case of `Cc1ccc(Cl)c(O)c1`, the Potency result was “inactive”.
With `CN1C2CCC1CC(OC(=O)c1cc(Cl)cc(Cl)c1)C2` (stereo not given), the Potency result was “inactive”.
Regarding `O=[N+]([O-])c1ccc([As](=O)(O)O)cc1`, the Potency is 7.57 µM (active).
`C1CCC(NC2CCCCC2)CC1`: the Potency entry was “inactive”.
With `Cc1cc(O)ccc1Cl`, the Potency entry is “inactive”.
`CCCCCCCCCC(CC)c1ccc(S(=O)(=O)O)cc1` (stereo not given): the Potency result was “inactive”.
In the case of `CC[N+]1(CCOC(=O)C(O)(c2ccccc2)c2ccccc2)CCCCC1` it was “inactive”; in that of `O=C(O)COc1ccccc1`, “inactive”.
